Here are results for 39 compounds from ChEMBL document CHEMBL3988442, “University of Dundee, Small-Polar-MMV Screening Library” (2021).

Structures are written as SMILES.

The target in the assay is Shiga toxin 2 (Escherichia coli O157:H7) (UniProt P09385+P09386). Briefly: E. coli 0.157:H7 Shiga Toxin SOP - stx2 screening assay. The assay is classed as functional. More on the design: scale not given: direction of the effect not stated beside the values. The conditions noted are these: 30 µM.
As for `Cc1nnc(N2CC[C@H](OCC3CC3)[C@@H](Cc3ccccc3)C2)s1`, the Percent Effect was -15.5%.
The same measure for `CC(=O)N1CCN(CC2CCOc3ccccc3C2)CC1` (centres undefined): -26.3%; for `CN(C)C(=O)NC1COC2(CCN(Cc3nccn3C)CC2)C1` (centres undefined): -6.31%.
The figure for `Cc1cc(NC(=O)CN2CCc3nn(C)c(=O)cc3C2)on1` is -13.1%; for `O=C(CCC1CCCC1)NCCn1nc(C2CCNC2)c2nccnc21` (centres undefined) it is -35.4%; for `Cc1cnn(CCNCc2csc(-c3ccc4c(c3)OCO4)n2)c1` it is 23.7%.
The figure for `CNC(=O)N1CC[C@H]2N(C)CC[C@@]2(C(=O)Nc2ccccc2)CC1` is 15.9%; for `O=C(NC1(c2cccc(F)c2)CCOCC1)c1ccccn1` it is -49.2%; for `Cc1nc(COC[C@@H]2CCC[C@@]23CNCCO3)cs1` it is -7.74%.
Take `CN1CCc2nc(C3CCN(C(=O)CCC4CCCC4)CC3)ncc2C1`: the Percent Effect was -43.2%.
The same measure for `Cc1n[nH]c(=O)c2c(NC(=O)CN3CCC(O)CC3)oc(C)c12`: -66.6%.
The figure for `CC(c1nc(C2CC2)no1)N1CCN(Cc2cccc(C#N)c2)CC1` (centres undefined) is 9.24%; for `CC(C)n1[nH]c(=O)c2c1NC(=O)CC2c1cccc(OC(F)F)c1` (centres undefined) it is -12.1%; for `CC(C)c1nn(C)c(Cl)c1CNCc1ccc2c(c1)OCCO2` it is 32.9%.
The same measure for `CCCn1ccc2ccc(NC(=O)N(C)CCOC)cc21`: -13.1%.
Regarding `CC(C)(C)n1ncc2c1NC(=O)CC2c1ccsc1` (centres undefined), the Percent Effect was -10.8%.
The same measure for `CC(=O)Nc1cccc(OCCNC(=O)N(C)Cc2ccco2)c1`: -16.7%; for `CCCc1n[nH]c(C2CN(C(=O)CCCn3cccn3)CCO2)n1` (centres undefined): -21.7%; for `CS(=O)(=O)N1CCC2(CC1)CC(CC(=O)N1CCCC1)c1ccccc12` (centres undefined): 8.75%.
The same measure for `CC(=O)N1CCC2(CC1)CC(Oc1ccccc1)CO2` (centres undefined): -19.5%; for `c1ccc2c(N3CCCC3Cn3cccn3)ncnc2c1` (centres undefined): -23.1%; for `Cc1ccc(S(=O)(=O)NC(=O)c2cccc(OCC(N)=O)c2)s1`: -20.2%.
The same measure for `CCCC(C)C(=O)NCc1cn2cc(Br)ccc2n1` (centres undefined): -63.8%.
With `COCCCNC(=O)CN(C)C(=O)c1cc(C)ccc1N(C)C(C)C`, the Percent Effect was 4.69%.
The figure for `CC(=O)N1CCN(Cn2nc(-c3ccc(F)cc3)oc2=O)CC1` is -18.6%; for `O=c1ccc(-c2cccs2)nn1CN1CCCCCC1` it is -4.33%.
The figure for `Cn1ccnc1CN1CCN(Cc2ccccc2C#N)CC1` is 7.78%; for `Cn1cc(C(=O)N2CCCC(n3cccn3)C2)c2ccccc21` (centres undefined) it is -6.71%; for `CCO[C@@H]1CO[C@@]2(CCCN(S(=O)(=O)c3cccnc3)C2)C1` it is -20%.
`CCc1nc(CN2CCN(C(=O)CCc3ccccc3)CC2)cs1`: the Percent Effect is -33.2%.
The same measure for `CN1CC(=O)N(c2cnn(C)c2)CC12CCN(C(=O)c1ccsc1)C2` (centres undefined): -1.99%; for `COCCN1CCc2cc(C(=O)N(C)C)c(NCC3CC3)nc2CC1`: 0.232%.
The figure for `Cn1ccnc1COc1ccc(CO)cc1` is -14.5%; for `CC(C)CCN1CC2(CCCN(C(=O)c3cscn3)C2)CCC1=O` (centres undefined) it is -13.4%.
The figure for `CCOCCC(=O)Nc1cccc(Oc2ccccn2)c1` is -31.9%; for `Cc1cnc(NC(=O)c2ccc(-n3ncc(C#N)c3N)cc2)s1` it is -13.3%.
`COc1cccc(C2CCCN2Cc2nc3c(cnn3C)c(=O)[nH]2)c1` (centres undefined): the Percent Effect is -6.96%.
The figure for `Cc1cccc(C2(C(=O)NCCCn3cccn3)CC2)c1` is -5.42%.
The figure for `Cc1nc2ccccc2nc1CN1CCCC1c1c(C)nn(C)c1C` (centres undefined) is -18.4%.
